The campaign covered roughly 330,000 compounds. About 2,800 (0.85%) were called active.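 Rule for the calls: active = mean inhibition across replicates of 60% or more, whatever share of single replicates reaches that level; inconclusive = some that reach 60%, reason not given; inactive = mean inhibition across replicates below 60%.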 The sample as a whole holds a higher share of actives than the screen did.

What is called inhibition is the change of the read-out against control, counted positive when it falls.

A short description of the experiment: inhibitors of MITF-dependent TRPM1 promoter reporter, primary screen, cell-based, SK-MEL-5, single point, luciferase (AID 488899). The conditions noted are these: SK-MEL-5 TRPM1 promoter luciferase, 24 h; at 12.5 µM; stronger effect = higher value.
`O=C(NNC(=O)c1ccc(-n2cncn2)c([N+](=O)[O-])c1)c1ccccc1`: the inhibition is -1.1% (inactive).
As to `Cc1ccc(S(=O)(=O)N(CC(=O)Nc2cccc([N+](=O)[O-])c2)Cc2ccc(Cl)cc2)cc1`, the inhibition is 15.8% (inactive).
In the case of `CCN(CC)S(=O)(=O)c1ccc(NC(=O)c2cccnc2Cl)c(NC(=O)c2cccnc2Cl)c1` it was 74.2% (active); in that of `O=C(O)c1ccc(Cn2cnc3c(=S)nc[nH]c32)cc1`, -0.814% (inactive); in that of `O=C(CSc1ccccc1F)NC1CCS(=O)(=O)C1` (configuration not stated), -4.88% (inactive).
In the case of `CC(C)(C)c1ccc(OC2=CS(=O)(=O)c3ccccc32)cc1` it was -25.6% (inactive); in that of `O=C(C[C@H]1C/C=C\C[C@@H](NC(=O)OCC2c3ccccc3-c3ccccc32)C(=O)O[C@@H](c2ccccc2)CNC1=O)N[C@H](CO)Cc1ccccc1`, 86.8% (active).
Take `CC(C)[C@@H](NC(=O)OC(C)(C)C)C(=O)NCC1CCC(C(=O)N[C@@H](Cc2ccccc2)C(=O)O)CC1` (some centres not stated): the inhibition was -3.13% (inactive).
Next, `Cc1[nH]c2c(C(=O)N3CCCC(CCC(=O)NCc4ccccc4F)C3)cccc2c1C` (configuration not stated): -16% (inactive); `S=C(NCc1cccnc1)Nc1ccc(Cl)cc1Cl`: -6.79% (inactive).
Next, `Nc1ccccc1SC(C[N+](=O)[O-])c1ccccc1` (configuration not stated): 75.5% (active); `O=C(CCNC(=O)c1ccc([N+](=O)[O-])cc1)NC1CCCCC1`: 8.98% (inactive); `CCN(CC(=O)NCCCN1CCOCC1)S(=O)(=O)c1cc(Cl)ccc1Cl`: 12.6% (inactive).
Next, `CCc1ccc(OCC2c3cc(OC)c(OC)cc3CCN2C(C)=O)cc1` (configuration not stated): -0.63% (inactive); `CCCCCn1c(=O)c(C(=O)OCC)c(Cl)c2ccccc21`: 6.88% (inactive); `COc1cccc(CNCCc2c[nH]c3ccccc23)c1OCc1ccccc1F`: 95.2% (active).
Take `COCCN1C(=O)C(=O)/C(=C(/O)c2ccc(S(=O)(=O)N3CCOCC3)cc2)C1c1ccc(OC)c(OC)c1` (configuration not stated): the inhibition was 2.98% (inactive).
Next, `Cc1c(N=Nc2ccc(N(C)C)cc2)c(=O)n(-c2ccccc2)n1C`: -25.6% (inactive).
Next, `CCN(CC(=O)Nc1ccc(OC)cc1)C(=O)CSCc1ccc(C)cc1`: -0.141% (inactive); `N#Cc1cc([N+](=O)[O-])ccc1Oc1cccc(/C=N/NC(=O)c2ccc(Cl)cc2)c1`: 4.52% (inactive); `CC1(C)C(=O)C2(CCCCC2)C(=O)OC1c1cccs1` (configuration not stated): 4.16% (inactive).
In the case of `C/C(=N\NC(=O)c1ccccc1F)c1ccccn1` it was 62.2% (active).
Take `COc1ccc(CCNc2cc(N3CCN(C(=O)c4ccccc4OC)CC3)ccc2[N+](=O)[O-])cc1OC`: the inhibition is 77.2% (active).
As for `CC(=NCc1ccco1)c1c(C(F)(F)F)[nH]n(-c2nc3ccccc3s2)c1=O`, the inhibition is -61.7% (inactive).
Consider `COC(=O)C1CCN(CC(N)=O)CC1`, for which the inhibition was -7.19% (inactive).
Next, `CCn1c(CC(=O)Nc2ccc(C)cc2)nnc1SCC(=O)Nc1nc(C)cs1`: 6.57% (inactive); `CC1CCCCC1NC(=O)/C(C#N)=C/C=C/c1ccccc1[N+](=O)[O-]` (configuration not stated): 87% (active).
Next, `C#CCOCCOCCOCCNc1nc(N2CCN(C(=O)CCCCCCCCCCNC(=O)Cn3cc(CCCCCN)nn3)CC2)nc(N2CCN(C(=O)CCCCCCCCCCNC(=O)[C@H](CO)n3cc(CCCSC)nn3)CC2)n1`: 23.1% (inactive).
Next, `N#Cc1nc(N)nc(N(c2ccccc2)c2ccccc2)n1`: 10.4% (inactive); `Cc1ccc(-n2c(O)c(C=Nc3ccc(S(=O)(=O)Nc4ncccn4)cc3)c3ccccc3c2=O)cc1C`: 7.63% (inactive); `CC(=O)NC(CC(=O)Nc1nccs1)c1ccccc1` (configuration not stated): -5.93% (inactive).
Regarding `CCOc1ccc(C(=O)NC(=S)Nc2ccc(N3CCOCC3)c(Cl)c2)cc1[N+](=O)[O-]`, the inhibition was 6.29% (inactive).
Next, `O=C(O)c1ccc(S(=O)(=O)c2ccccc2)s1`: 11.8% (inactive); `CC(=O)c1ccc(S(=O)(=O)N2CCN(C(=O)/C=C/c3ccc4ccccc4n3)CC2)cc1`: 72.5% (active).
In the case of `COc1ccc(N2C(=O)C(CC(=O)Nc3ccccc3)N(Cc3ccc(OC)c(OC)c3)C2=O)cc1` (configuration not stated) it was -7.22% (inactive); in that of `COc1ccc(/C=N/Nc2ccccc2C(=O)O)cc1`, -4.16% (inactive); in that of `C#CCOCCOCCOCCNc1nc(N2CCOCC2)nc(N2CCN(C(=O)[C@H](Cc3ccc(O)cc3)n3cc(CCO)nn3)CC2)n1`, 4.74% (inactive).
Next, `C=CCn1cc(C(=O)NCc2ccc(Cl)cc2)c(=O)c2cc(S(=O)(=O)N(CC)CC)ccc21`: -5.87% (inactive).
For `Cc1cc2oc(=O)cc(CN3CCN(Cc4ccccc4)CC3)c2cc1C`, the inhibition was -7.61% (inactive).
Turning to `O=C(NCCc1ccc(C(F)(F)F)cc1)c1ccc2c(c1)OCO2`, the inhibition was -3.11% (inactive).
In the case of `Cc1ccc(S(=O)(=O)C2C(=O)NC3(C)CC2c2ccccc2O3)cc1` (configuration not stated) it was 4.13% (inactive); in that of `COc1ccc2sc(-c3ccc(N(C)C)cc3)c(C#CCO)c2c1`, -46.5% (inactive); in that of `COc1ccc(C2=Nn3c(nnc3-c3ccccc3OC)SC2)cc1OC1CCCC1`, 65.9% (active).
For the molecule `COc1ccc([N+](=O)[O-])cc1N(CC(O)Cn1nnc2ccccc21)S(=O)(=O)c1ccc(C)cc1` (configuration not stated), the inhibition was -0.297% (inactive).
In the case of `COC(=O)C(C)Oc1ccc2c(c1)O/C(=C\c1cccc(Br)c1)C2=O` (configuration not stated) it was -3.21% (inactive).
In the case of `CN(/N=C/c1ccccc1)C(=S)c1ccccc1` it was 1.77% (inactive); in that of `CC(C)=CCc1ccc(O)c(=O)cc1C(C)C`, 71.6% (active); in that of `COc1ccc(S(=O)(=O)N2CCC(C(=O)N3CCc4ccccc4C3)CC2)cc1OC`, 1.79% (inactive).
Next, `CC(=O)Oc1ccc2c(c1)C(=O)c1ccccc1C2=O`: -2.87% (inactive).
Consider `O=C(Nc1c[nH]c(=O)[nH]c1=O)OCc1ccccc1`, for which the inhibition is 0.994% (inactive).
Turning to `Cc1cccc(C(=O)OC(C)CN2CCN(C)CC2)c1` (configuration not stated), the inhibition was -41.9% (inactive).
In the case of `COc1ccc(Nc2ncnc3ccc(Br)cc23)c(OC)c1` it was 67.9% (active); in that of `CCCN(CCC)S(=O)(=O)c1cc2c(cc1Br)CCN2C(=O)CC`, 0.177% (inactive).
Next, `C/C=N/N(c1ccccc1)c1ccccc1`: 2.93% (inactive); `COc1cccc2sc(N(CCCN(C)C)C(=O)CCS(=O)(=O)c3ccccc3)nc12`: 31.1% (inactive); `Cc1ccc(CNS(=O)(=O)CCNC(=O)c2ccccc2)cc1`: -8.66% (inactive).
In the case of `COc1cc(NC(=O)c2cncc(-c3ccc(C#N)cc3)c2)cc(C(=O)Nc2cccc(C(F)(F)F)c2)c1` it was 71.3% (active); in that of `COc1ccc2[nH]c3c(c2c1)CCN1C(=O)C(CC(=O)NCCCN(C)C)C[C@H](C(=O)N2CCOCC2)[C@@]31CCC1CCCC1` (some centres not stated), -12.1% (inactive); in that of `CCN(CC)S(=O)(=O)c1ccc(Cl)c(NC(=O)c2ccncc2)c1`, 0.4% (inactive).
`O=C(NNC(=O)C1CCCC1)c1ccc(F)cc1`: the inhibition was 3.41% (inactive).
Next, `Cc1cc(NC(=O)CN2CCCC(C)C2)n(-c2nc3ccccc3s2)n1` (configuration not stated): 1.1% (inactive); `COc1ccc(C(=O)Nc2ccccc2C(=O)N/N=C/c2ccc(O)c(OC)c2)cc1`: 73.3% (active); `CCCOc1ccc(C(=O)CCC(=O)OC(C)C(=O)Nc2ccc(NC(C)=O)cc2)cc1` (configuration not stated): -26% (inactive).
In the case of `CC1CCCN(CC(O)COCc2ccccc2)C1` (configuration not stated) it was -13.7% (inactive); in that of `CCOc1cc(/C=C(/C#N)c2ccc(Cl)cc2)cc(Cl)c1OCC(=O)O`, 98.2% (active).
In the case of `Nc1ccc2[nH]c(=S)sc2c1` it was -7.16% (inactive).
Take `O=C1[C@@H](c2ccccc2)[C@@H](c2ccccc2)N1c1cccnc1`: the inhibition is -10.4% (inactive).
With `O=C(CCl)N(Cc1cccc([N+](=O)[O-])c1)c1cccc(Cl)c1`, the inhibition was 66.2% (active).
In the case of `CC(C)Cn1c(CCC(=O)O)ccc1-c1cccs1` it was 7.94% (inactive); in that of `COc1cc(CC(=O)Nc2nc(-c3ccc(F)c(F)c3)cs2)cc(OC)c1OC`, 0.159% (inactive); in that of `O=[N+]([O-])c1ccccc1/C=C/CN1CCCC(CO)C1` (configuration not stated), 3.33% (inactive).
Turning to `COc1ccc2ccccc2c1/C=N/NC(=O)c1cc(C)[nH]n1`, the inhibition was -14.1% (inactive).
Regarding `CC1CCCCC1NC(=O)COC(=O)Cc1ccc(Cl)cc1` (configuration not stated), the inhibition was 6.02% (inactive).
Next, `Cc1cc(C)c2nc3nc(C)cc(C)c3c(N)c2c1`: 69% (active); `CC(C)(C)OC(=O)C[C@H]1C/C=C\C[C@@H](CC(=O)N[C@H](CO)Cc2ccccc2)C(=O)NC[C@@H](c2ccccc2)OC1=O`: 4.03% (inactive); `CC(C)OC(=O)c1ccc(NCc2cc(O)ccc2O)cc1Cl`: 5.02% (inactive).
Next, `COc1ccc(Cc2n[nH]c(=S)n2NC(=O)Nc2ccc(C)cc2)cc1`: -46.7% (inactive); `CSc1nnc(NC(=O)c2nc(S(=O)(=O)Cc3ccc(C)cc3)ncc2Cl)s1`: 62.7% (active); `O=C(CSc1n[nH]c(-c2cccs2)n1)N1CCCCC1`: -12.1% (inactive).
For `Cc1cc(C)nc(S/C=C/C(=O)c2ccccc2)n1`, the inhibition was 80.6% (active).
Next, `CCc1ccc2nc(N(CCCN(C)C)C(=O)c3ccc4c(c3)OCCO4)sc2c1`: -67.8% (inactive).
In the case of `O=C1c2ccccc2C(=O)N1CC1c2ccccc2CCN1S(=O)(=O)c1ccccc1` (configuration not stated) it was -6.02% (inactive); in that of `Cc1csc(NC(=O)CSc2nnc(-c3cccnc3)o2)n1`, -14.8% (inactive); in that of `OCC1(CO)CC2(C1)CC(CO)(CO)C2`, -3.8% (inactive).
For `CC[C@]12c3[nH]c4ccc(Cl)cc4c3CCN1C(=O)[C@@H](CC(=O)NCCCOC)C[C@@H]2C(=O)N1CCN(C(=O)c2ccco2)CC1`, the inhibition is -7.5% (inactive).
Next, `CC1CCN(C(=O)c2cccc(S(=O)(=O)N3CCCc4ccccc43)c2)CC1`: 7.39% (inactive); `CN(CC(=O)Nc1ccc(F)c(F)c1F)C(=O)Cn1cnc2c1c(=O)n(C)c(=O)n2C`: -2.69% (inactive).

These data come from PubChem BioAssay AID488899 (Broad Institute, 2010).
